# aSyn UTR act = Activators via SNCA 5'UTR binding, MLPCN; alpha-synuclein 5'UTR reporter, activators screen; actives 7.1% (n = 300,000); activity score, % (tested at 7.5 µM), hits read low; in the data active = activity score below about -60%
# Numbers stand for hits; i = inactive. These entries were drawn from the full list.
SMILES,aSyn UTR act
CCCCOc1ncnc2c1[nH]c1ccccc12,-81
Cc1ccc(/C=N/N2CCN(c3ccccn3)CC2)cc1,-105.3
COc1ccc(NC(=O)C(=S)NC2CCCCC2)cc1,-125
CC(C)c1cc(C(=O)NC2CCCCC2)no1,-148
CN(C)C(=S)Nc1ccc2ccccc2c1,-67
O=C(NCCSc1ccccn1)c1ccc(Cl)cc1Cl,-93
CCc1ccc(C(=O)NC2CCCCC2)s1,-82
COc1ccc(OC)c(NC(=O)c2cc(-c3cc(C)c(C)cc3O)n[nH]2)c1,-95
COc1cccc(C2=NN(S(C)(=O)=O)C(c3cccs3)C2)c1 (stereo unspecified),-107
COc1ccc(CCNC(=O)c2cc(-c3ccco3)on2)cc1OC,-77
Cc1cc(C(c2nnnn2Cc2ccccc2)N2CCOCC2)c(C)n1-c1ccc2c(c1)OCO2 (stereo unspecified),-315
CC1CCN(C(=O)COC(=O)c2n[nH]c3ccccc23)CC1,-144
CCCCc1ccc(NC(=O)Nc2cccnc2)cc1,-102
CCCCOC(=O)/C(=C/c1cn(C)c2ccccc12)NC(=O)c1ccc(OC)cc1,-100.3
COC(=O)C1=C(N)Oc2cc(N(C)C)ccc2C1c1ccccc1OC (stereo unspecified),i
O=C(CSCC(=O)Nc1ccccc1)N/N=C/c1c(O)ccc2ccccc12,i
CCC1(C)N=C(c2ccc3c(c2)OCO3)CC(c2ccccc2O)N1 (stereo unspecified),-286
COc1ccc(NC(=S)N/N=C/c2ccc(F)cc2)cc1OC,-73
CCC1(c2ccc(Cl)cc2)NC(=S)N(c2ccc(C)cc2)N1 (stereo unspecified),-308
CC(C)c1ccc(-n2c(-c3ccccc3)c[n+]3c2CCc2ccccc2-3)cc1,i
CC(=O)c1csc(COc2ccccc2)n1,-109
CC(C)(C)c1ccc(OCc2ccc(C(=O)NCc3cccnc3)o2)cc1,-133
Cc1ccc(NC(=O)N/C=C/c2ccccc2)cc1,-92
S=C(c1ccc(-c2ccccc2)cc1)N1CCOCC1,i
COc1ccc(C(=O)Nc2cc(Cl)ccc2Cl)c(OC)n1,-91
SMILES,aSyn UTR act
Cc1cccc(C(=O)Nc2nc(C)c(C(=O)Nc3ccc4c(c3)CCC4)s2)c1,-120.9
CC1Cc2cc(S(=O)(=O)NCc3ccccc3)ccc2N1C(=O)C1CC1 (stereo unspecified),-65.2
COc1ccc(C(=O)c2cc3cccc(OC)c3o2)cc1,-161
COc1ccc(-c2cc(C(=O)NCC(c3ccccc3)N(C)C)c3ccccc3n2)cc1OC (stereo unspecified),-68
Cc1cc(C)n(CCC(=O)N/N=C/c2c(O)ccc3ccccc23)n1,i
O=C(NNC(=S)Nc1ccc(Cl)cc1)c1cccs1,-125
Cn1c(-c2cccs2)nc2ccccc21,-93
Oc1c(CN2CCc3ccccc3C2)cc(Cl)c2cccnc12,i
CCN1C(=O)c2cccc3c(NC(=O)c4ccc5c(c4)OCCO5)ccc1c23,-79
CC(C)/C(=N\NC(=O)Nc1ccccc1)c1ccccc1,-70
Clc1nc(CN2CCCCC2)nc2sc3c(c12)CCCC3,-68
CCc1ccc(CNc2ccc3c(c2)ncn3C)cc1,-156
CCc1nc(SCC#N)c(C#N)cc1C,i
CCCOc1ccc(/C=N/Nc2cccc([N+](=O)[O-])c2)c(O)c1,-164.3
Cc1ccc(N2C(=O)c3cccc4c([N+](=O)[O-])ccc(c34)C2=O)c2cccnc12,i
COC(=O)c1ccc(Nc2cc(C)nc3ccccc23)cc1,i
Cc1ccc(SSc2cc(C)ccc2N)c(N)c1,-203
Cn1cnc2cc(NCc3ccc(Cl)cc3)ccc21,-101
O=c1[nH]c(Nc2ccccn2)cc2ccccc12,-112
N/C(=N\NC(=O)Nc1ccc(Cl)cc1)c1ccccn1,-114
CC(C)(C)NC(=O)CN(C(=O)CNS(=O)(=O)c1ccccc1)c1ccc2c(c1)OCCO2,-86
COC(=O)C(Cc1ccc(OC(=O)c2ccccc2C)cc1)N1Cc2ccccc2C1=O (stereo unspecified),-142
O=C(Nc1cccc(F)c1)Nc1ccccn1,-152.7
Cn1c(NNC(=O)c2ccccc2F)cc(=O)n(C)c1=O,i
Cc1csc(NC(=O)c2cccn2C)n1,-128
SMILES,aSyn UTR act
Cc1ccc2c(c1)COc1c3ccc(C(=O)NCCO)cc3nn1-2,-157.6
O=C(CSc1nnc(-c2cccnc2)o1)Nc1cccc(F)c1,-86
Cc1nc(N)sc1-c1csc(N(C)c2ccc(O)cc2)n1,-127.1
CC(C)CCn1c(SCCc2ccccc2)nc2c1c(=O)[nH]c(=O)n2C,i
CCc1nnc(NC(=O)c2nc(S(=O)(=O)Cc3cccc(C)c3)ncc2Cl)s1,-114
O=C(NNC(=O)c1ccccc1OCc1ccccc1)c1ccccc1O,i
CC(=O)c1cccc(NC(=O)c2ccc(-c3ccccc3[N+](=O)[O-])o2)c1,-238.5
O=C(NC1CCCCCC1)c1ccc(CN2CCOCC2)cc1,-122
Cc1cnc(NC(=O)COc2ccccc2)s1,-142
CCOC(=O)c1sc2nc(-c3cccnc3)ccc2c1N,-150
COc1ccc(NC(=O)CCCc2ccccc2)cc1OC,-136.1
COc1ccc(C(=O)NCCc2ccccc2)cc1OC,-97
O=C(O)c1ccc(-c2nc(-c3ccccc3)cs2)cc1,-140
c1ccc(-c2noc(CCC3CCCC3)n2)cc1,-120.7
COc1ccc(C(=O)NC2=NCCS2)cc1,-90.9
CCOc1ccc2nc(NS(=O)(=O)Cc3ccccc3)sc2c1,-66
CCOCCCNC(=O)c1cccc(OC2CCN(S(C)(=O)=O)CC2)c1,-151
COCCn1c(C)cc(/C=C2/SC(=O)N(C(C)C(=O)OC)C2=O)c1C (stereo unspecified),-154
Clc1ccc(-n2ncc3c(NCc4ccccn4)ncnc32)cc1,-123
Cc1ccc(Oc2cnc3ccccc3n2)cc1,-127
O=C(Nc1nnc(SCc2ccccc2)s1)c1cc2c(s1)CCCC2,-80
CC(=O)Nc1nnc(COc2ccc(Cl)cc2)s1,-109
COc1ccc(C(=O)Nc2cc(OC)c(Cl)cc2OC)cc1,-120
O=C(Nc1nc(-c2cccs2)cs1)c1ccco1,-85.1
Cc1ccc(Oc2ccc(NC(=O)c3ccco3)cc2)cc1,-123.2
SMILES,aSyn UTR act
COc1ccc2oc(C(=O)C3CC3)c(N)c2c1,-133
O=C(NCc1ccccc1)C(=O)NCC1COc2ccccc2O1 (stereo unspecified),-145
CC(C)CCNC(=O)/C=C/c1ccc(Br)cc1,-64.1
Oc1ccc(Br)cc1-c1cc(-c2ccccc2F)[nH]n1,-74
Cc1ccc(C(=O)NNC(=O)CCCN2C(=O)/C(=C/c3ccccc3Cl)SC2=S)cc1,i
COc1ccc(NC(=O)c2ccc3snnc3c2)cc1,-107.4
COCCCNc1nc(N)c([N+](=O)[O-])c(NC2CCCCC2)n1,i
CCc1nc(NC(C)(C)C)c2cnn(-c3ccccc3)c2n1,-129
CCCOc1ccc(-c2c(=O)n(OCC(=O)OCC)c3ccccc3[n+]2[O-])cc1,-88
CC(=O)c1ccc(NC(=O)CN2CCCC2)cc1,-63.5
O=C(Nc1ccc(N2CCN(C(=O)c3ccccc3)CC2)cc1)c1ccc(Br)o1,-69
O=C(CSCc1c(F)cccc1F)Nc1ccccc1,-116.4

# Compound activity as filed in PubChem BioAssay.
